Measured values taken from article PMC7819943, “Rice protein-binding microarrays: a tool to detect cis-acting elements near promoter regions in rice”.
Over roughly 35,000 sequences, “fluorescence intensity (a.u.)” has its median near 10,000; the highest 2% begin near 52,000. Many of the other results were omitted from the sample, so the highest values are more common in it than they were.

The sequences below were run against T1, OsWOX13 (Oryza sativa, UniProt Q5QMM3 1-267) (assay: protein-binding microarray (RPBM); PBS, 2% BSA, 51.3 ng/ul salmon testes DNA, 50 uM zinc acetate, 200 nM TF, 25 C, 1 h; high values mean tight binding). Conditions: protein: recombinant; tags: N-terminal polyhistidine and DsRed monomer fusion (pET32a); label: CyDye5-dUTP incorporated in the synthesized complementary strand; 3' TTTTT single-stranded linker to array surface; dsDNA, one strand shown.
T1 sequence: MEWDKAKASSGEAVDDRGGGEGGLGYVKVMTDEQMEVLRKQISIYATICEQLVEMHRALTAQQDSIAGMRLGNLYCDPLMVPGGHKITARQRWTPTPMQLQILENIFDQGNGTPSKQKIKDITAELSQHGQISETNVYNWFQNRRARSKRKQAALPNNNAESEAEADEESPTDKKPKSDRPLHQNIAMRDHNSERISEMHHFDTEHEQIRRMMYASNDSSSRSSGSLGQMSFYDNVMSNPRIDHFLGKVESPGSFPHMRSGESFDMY
Procedure, shortened: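 The binding signal for each feature is its fluorescence intensity in arbitrary units. An Axon 4000B scanner was used to read a custom Agilent array that had been made double-stranded with Cy5-dUTP primer extension, blocked with 2% BSA, incubated at 25 °C for 1 h with 200 nM protein in PBS, 2% BSA, salmon testes DNA and 50 µM zinc acetate, and washed. The protein was an N-terminal polyhistidine–DsRed transcription factor fusion from E. coli BL21-CodonPlus, purified on Ni–NTA.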
For “ATTGATCAATCGATCAATCCCTCCTTCCCCATCCAATCCTCGGAGTCACCTAGTGCAG”, the binding signal was 4160 fluorescence intensity (a.u.). For “ATGATTGATCCATGAATCCCATTATCCATCATCCTCGAGTCGGAGTCACCTAGTGCAG”, the binding signal was 63300 fluorescence intensity (a.u.). For “CCGAAATTTGTCTCTTAATCATATACCGCACTTTCTGCCACGGAGTCACCTAGTGCAG”, the binding signal was 16100 fluorescence intensity (a.u.). “TATTAATTGGATAAAGTCATCTATATTAATGTGGATAATACGGAGTCACCTAGTGCAG” was tested, and the binding signal was 17600 fluorescence intensity (a.u.). For “CAGGTGCTCTAACTACTATGTAATTGAACCACTGACATGTCGGAGTCACCTAGTGCAG”, the binding signal was 5510 fluorescence intensity (a.u.). “TAAAAGATTTGTATCACAAATTAGTCGCAATTTGTATAATCGGAGTCACCTAGTGCAG” was tested, and the binding signal was 9610 fluorescence intensity (a.u.). “TTAATTTGTTGTGATTAACGTGGCATGCATGACACTAAAGCGGAGTCACCTAGTGCAG” was tested, and the binding signal was 26900 fluorescence intensity (a.u.). For “AACGCAATCAGTGGGAGATCAATCGCAAAATCACCATCATCGGAGTCACCTAGTGCAG”, the binding signal was 11000 fluorescence intensity (a.u.). In the case of “AAACTAAATTTAGACAGGAGTTCAGGTGATGAGTCAATGGCGGAGTCACCTAGTGCAG”, the binding signal is reported as 36800 fluorescence intensity (a.u.). For “CCTAAATTATTCTAAAATTAAAATGTTAATGGGGAAGTATCGGAGTCACCTAGTGCAG”, the binding signal was 19900 fluorescence intensity (a.u.). “GATTATAAATTACAAGTGTTAATTTGATGAATTTTGTTATCGGAGTCACCTAGTGCAG” was tested, and the binding signal was 19500 fluorescence intensity (a.u.). With “TTGGAGATGATTGATTGGAAATCTTCTTCCAGTCTCCTCTCGGAGTCACCTAGTGCAG” the binding signal was 61700 fluorescence intensity (a.u.). “TTAAAATTAAACTTTTGCAGTCTTTCTAATTTGCCTCCTCCGGAGTCACCTAGTGCAG” was tested, and the binding signal was 5220 fluorescence intensity (a.u.). In the case of “AAATCAATTACTAGTGCGCGGTTTGTTGAGGAAAAGGCAACGGAGTCACCTAGTGCAG”, the binding signal is reported as 6960 fluorescence intensity (a.u.). “GACAAGATCAGTCCTAATTATATATATGTTTTACCTTCTACGGAGTCACCTAGTGCAG” was tested, and the binding signal was 4490 fluorescence intensity (a.u.). With “GGCTTAATTGTTGATTAAACATCAGGCTCTTCTTGCATATCGGAGTCACCTAGTGCAG” the binding signal was 54900 fluorescence intensity (a.u.). With “GCTTACAATTAATGATTACCTTTTCATAAAGATTATTATTCGGAGTCACCTAGTGCAG” the binding signal was 12400 fluorescence intensity (a.u.). “ATAATTTTGAAATTATTAACATGATATAAATGAGATAGAGCGGAGTCACCTAGTGCAG” was tested, and the binding signal was 16200 fluorescence intensity (a.u.). For “TAGGATTTGACCATAGTAAATTAATTTGGAGGAATTGTTTCGGAGTCACCTAGTGCAG”, the binding signal was 3990 fluorescence intensity (a.u.). “CTTAACAACTGAACTGATTGAGACAGTAGATGAAATGGAACGGAGTCACCTAGTGCAG” was tested, and the binding signal was 21400 fluorescence intensity (a.u.). “AACCATGTTTGACTCAACATAATTAGTGCGACAAACCGCACGGAGTCACCTAGTGCAG” was tested, and the binding signal was 4590 fluorescence intensity (a.u.). In the case of “TAAGACTAATTATTCTTTTAGTAATAGACGACGTACTCGCCGGAGTCACCTAGTGCAG”, the binding signal is reported as 22300 fluorescence intensity (a.u.). In the case of “ATAAATTTTATAAACTTGACTGCCTCTGGTTGTATATGCACGGAGTCACCTAGTGCAG”, the binding signal is reported as 23900 fluorescence intensity (a.u.). “CTTATGATTTTATTTAACCTGGTTTTGAAAGACAGGGGTTCGGAGTCACCTAGTGCAG” was tested, and the binding signal was 18100 fluorescence intensity (a.u.). For “TTCTGATTAGTTACAACTTGAGTTCACTATTGTCATGATACGGAGTCACCTAGTGCAG”, the binding signal was 37200 fluorescence intensity (a.u.). With “TATTACATCGATCATATTGATTGTCGATTAGTACACCTTACGGAGTCACCTAGTGCAG” the binding signal was 5790 fluorescence intensity (a.u.). “TATAAATAACTTTGAAGATTGAATCGACATATCATACGATCGGAGTCACCTAGTGCAG” was tested, and the binding signal was 21200 fluorescence intensity (a.u.). In the case of “ACCCTTTCAATCATCCTCCTCCAGCAGAGCAAGCAGCCAACGGAGTCACCTAGTGCAG”, the binding signal is reported as 11000 fluorescence intensity (a.u.). For “TAGTTAATTGTGCCAAACAAAATTCAAAATTAAGACATCTCGGAGTCACCTAGTGCAG”, the binding signal was 33000 fluorescence intensity (a.u.). For “TGTGTTCTTGATTTGTGTTGTGTTTGTAGATCGTAGTTTGCGGAGTCACCTAGTGCAG”, the binding signal was 10200 fluorescence intensity (a.u.). In the case of “CATGATTAGCCATAAGTGCTACAGTAACCCACATGTGCTACGGAGTCACCTAGTGCAG”, the binding signal is reported as 34300 fluorescence intensity (a.u.). For “CAAAATCAATCAATCAATCCAGCCCTGCCCTCCTTTCGGTCGGAGTCACCTAGTGCAG”, the binding signal was 57900 fluorescence intensity (a.u.). In the case of “CCTTCATTCATTTCCTAATCCCAATCCCACCCTCCATTTCCGGAGTCACCTAGTGCAG”, the binding signal is reported as 3570 fluorescence intensity (a.u.). For “TCCAATTGATTGCAAATCGATTCCTCACTCCTCTCTTATCCGGAGTCACCTAGTGCAG”, the binding signal was 57400 fluorescence intensity (a.u.). With “ATGGAAATTGATTAGGAGATTATTGATGCGATAAGTAGTACGGAGTCACCTAGTGCAG” the binding signal was 37000 fluorescence intensity (a.u.). In the case of “TCCATTGATTGAGGAATAGTGCCAGCTTTAGATTTGCTCCCGGAGTCACCTAGTGCAG”, the binding signal is reported as 53400 fluorescence intensity (a.u.). With “AGTCACTTGATTTGCTTTATCATAGAGCTTGATGAGATCCCGGAGTCACCTAGTGCAG” the binding signal was 24900 fluorescence intensity (a.u.). With “AATGATTGACAATACTTAGATTTCTTCCCTTAATTACATCCGGAGTCACCTAGTGCAG” the binding signal was 54400 fluorescence intensity (a.u.). With “ATTTTAAATTTATTATATGATGATTAATTTGGGAATGAGGCGGAGTCACCTAGTGCAG” the binding signal was 28400 fluorescence intensity (a.u.). With “ATAATTGAAAATTGATTAGAGTACCTTTTGATGAGATAGCCGGAGTCACCTAGTGCAG” the binding signal was 57300 fluorescence intensity (a.u.). For “CACCAGTGATCTTATAATTGTAAATTTTGATCCAAGATTCCGGAGTCACCTAGTGCAG”, the binding signal was 3800 fluorescence intensity (a.u.). “ATGATTTTGTTTTGTTTTGCGAATAATTTTGGCGCCTCAACGGAGTCACCTAGTGCAG” was tested, and the binding signal was 6150 fluorescence intensity (a.u.).
